Here are results for 5 compounds from PubChem BioAssay.

Experiment [1] can be described thus: yeast TOR pathway RPL19A-GFP modulators, primary screen, cell-based, S. cerevisiae, multiplex flow cytometry (AID 1862; in the data active = percent of DMSO control GFP below about 86%;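 also: lower values mimic rapamycin by blocking the RPL19A rise seen in DMSO cells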). As to conditions: S. cerevisiae RPL19A-GFP strain, flow cytometry fluorescence, 3 h; at 10 µM; stronger effect = lower value. Background: Flow cytometry measures light scatter and fluorescence of single cells or particles in a stream.
Experiment [2] is described as follows: modulators of MEP2-GFP levels in yeast, primary screen, S. cerevisiae, multiplex flow cytometry (AID 1867;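 active = GFP response, as percent of the DMSO control, above the screen-wide mean plus 3 SD, about 139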;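 also: median GFP channel fluorescence of barcode-gated MEP2-GFP cells measured by flow cytometry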). As to conditions: S. cerevisiae MEP2-GFP strain, 3 h, at 10 µM, stronger effect = higher value, 100% means same as DMSO wells.
Experiment [3] can be described thus: modulators of CIT2-GFP expression in yeast, primary screen, S. cerevisiae, GFP fusion, multiplex flow cytometry (AID 1870;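 active = percent response above a set limit, the screen-wide mean plus 3 SD, cut at about 130% in these data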;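 also: barcoded CIT2-GFP strain pooled with four other GFP strains with rapamycin as positive control; median GFP fluorescence per well over plate mean of DMSO wells so 100% = DMSO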). As to conditions: 3 h, at 10 µM, stronger effect = higher value.
Experiment [4] can be described thus: modulators of LAP4-GFP expression in yeast, primary screen, S. cerevisiae, multiplex flow cytometry (AID 1873;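 active = GFP signal, as percent of the solvent control, above the screen mean plus 3 SD, about 149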). As to conditions: 3 h, at 10 µM, stronger effect = higher value.
Experiment [5] in a line: modulators of AGP1-GFP expression in yeast TOR pathway, primary screen, cell-based, multiplex flow cytometry, S. cerevisiae (AID 1887;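 active = GFP signal above the screen-wide mean plus 3 SD, that is over about 124.5% of the solvent control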;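 also: AGP1-GFP fusion strain of S. cerevisiae within a five-strain barcoded multiplex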). As to conditions: 3 h, at 10 µM, stronger effect = higher value.
The nature of experiment [6]: inhibitors of CD8+ T cell-vesicle binding, pilot screen, LFA-1/ICAM-1 modulator project, MLPCN validation set, flow cytometry (AID 2523;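 active = response below a set limit, under 55% cells CD8-positive and vesicle-bound, and CD8 cells' 90th-percentile brightness under 279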;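 as to vesicle binding response: mean PE anti-B7-1 fluorescence of CD8+ cells relative to row control; 100% = QL9-loaded vesicles with DMSO vehicle in the same plate row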). As to conditions: 2C mouse CD8+ T cells, at 7 µM, stronger effect = lower value; double positive events: measured here: CD8+/vesicle+ event percentage.
Experiment [7] has as its target Integrin beta-1 (Homo sapiens) + Integrin alpha-4 (Homo sapiens) (UniProt P13612+P05556). As to the kind of experiment: inhibition of HUTS-21 binding to VLA-4, pilot screen, VLA-4 allosteric modulator project, U937 cells, HUTS-21 mAb, flow cytometry, validation set (AID 2674;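 active = inhibition above 50%, about 3 SD of the validation set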;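 also: antibody binding induced by the VLA-4 ligand LDV present at three times its Kd; 0% = LDV ligand with antibody and no compound and 100% = antibody without LDV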). As to conditions: HUTS-21 LIBS mAb binding, at 6.7 µM, stronger effect = higher value, binding induced by LDV ligand.

The nature of experiment [8]: superoxide lowering in aged yeast cells, pilot screen, validation compound set (AID 2706;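 active = superoxide response below 65% of plate, a cut near 3 SD across the whole screen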;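 also: yeast exposed to compound for one week at 30 degrees C before staining; 100% = mean of all compound wells on the same plate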). As to conditions: S. cerevisiae aging, superoxide DHE fluorescence; at 10 µM; stronger effect = lower value.
Experiment [9] deals with Beta-adrenergic receptor kinase 1 (Homo sapiens) (UniProt P25098). As to the kind of experiment: GRK2 binders displacing RNA aptamer, biochemical, validation, human GRK2, bead flow cytometry (AID 488806;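 active = aptamer binding inhibition above 30%, about 3 SD of noise from non-fluorescent compounds; inactive = inhibition at or below 30%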). As to conditions: bead-bound GRK2, FAM-aptamer displacement, at 10 µM, stronger effect = higher value.
Experiment [10] concerns the target Beta-2 adrenergic receptor (Homo sapiens) (UniProt P07550). As to the kind of experiment: beta2AR agonists driving receptor internalization, pilot screen, cell-based, FAP fluorogen, flow cytometry, validation set (AID 504459;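 active = percent response above 42, roughly 3 SD of non-fluorescent test compounds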;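 also: agonist-driven loss of surface beta2AR via internalization measured by FAP dye flow cytometry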). As to conditions: Am2.2-beta2AR cells, FAP surface receptor flow cytometry; at 10 µM; stronger effect = higher value.
Experiment [11] deals with AP-2 complex subunit beta (Homo sapiens) (UniProt P63010). The experiment is described as follows: inhibitors of arrestin peptide binding to AP2, pilot screen, biochemical, validation set, GST-AP2 beads, flow cytometry (AID 504541;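 active = inhibition above 54%, about 3 SD of non-fluorescent compounds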;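 also: AP2 carries R879A mutation and is captured from E. coli lysate; bead-bound FITC arrestin peptide fluorescence measuring arrestin peptide binding to AP2; 0% = DMSO wells and 100% = excess unlabeled arrestin peptide control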). As to conditions: FITC arrestin peptide, at 10 µM, stronger effect = higher value, AP2 beta2 appendage fragment, R879A mutant.
A short description of experiment [12]: yeast V-ATPase proton transport modulators, S. cerevisiae, pHLuorin, HTS validation (AID 504600; in the data active = response above about 15%;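 also: plate controls were DMSO for no effect and reference compound for full effect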). As to conditions: S. cerevisiae pHLuorin cytosolic pH, at 10 µM, stronger effect = higher value.
Experiment [13] relates to anti-desmoglein-3 scFv antibody binding to human DSG3. The experiment is described as follows: inhibitors of anti-DSG3 scFv binding to DSG3, pilot screen, biochemical, validation compound set, bead-based, flow cytometry (AID 588368;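 active = binding below the plate cutoff, the plate median minus 3 SD, with a reading above zero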;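 also: signal is the median channel fluorescence of bead-bound GFP antibody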). As to conditions: Protein G beads, DSG3-Fc, scFv-GFP binding, at 10 µM, stronger effect = lower value.
Experiment [14] is described as follows: inhibitors of fungal efflux pumps CDR1, CDR2, MDR1, pilot screen, validation compound set, multiplex, phenotypic (AID 588506;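 active = efflux inhibition above 0.42, the validation set average plus 4 SD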;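 also: Nile Red retained in cells so higher fluorescence means more efflux inhibition; 0 = negative control wells and 1 = enniatin B 25 µM full block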). As to conditions: S. cerevisiae pump-expressing triplex, Nile Red efflux flow cytometry; at 10 µM; stronger effect = higher value; the pumps come from Candida albicans.
Experiment [15] addresses ATP-binding cassette sub-family B member 6 (Homo sapiens) (UniProt Q9NP58). As to the kind of experiment: ABCB6 transporter inhibitors, pilot screen, K562-ABCB6 cells, flow cytometry, validation set (AID 588550;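 active = inhibition above the screen-wide mean plus 3 SD, about 51%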;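 also: 0% = DMSO wells and 100% = benzethonium chloride 70 µM positive control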). As to conditions: K562-ABCB6 porphyrin accumulation, 1 h, at 10 µM, stronger effect = higher value.
Experiment [16] can be described thus: promoters of myeloid differentiation in arrested cells, primary screen, cell-based, GFP/MAC1 double positive, flow cytometry, validation set (AID 588685).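 Also: compound exposure lasts four days before antibody staining and flow analysis; 0% = DMSO wells and 100% = 5 µM fulvestrant positive control.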 As to conditions: ER-HoxA9 marrow cells, stronger effect = higher value, normalized: vehicle 0, fulvestrant 100.

Broadly, the inhibition is the change of the read-out against control, counted positive when it falls.

Records with an inconclusive call do not appear. Active and inactive are the calls of the source.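 The calls were made as follows, unless noted: active = differentiation response of at least 50%, scaled between solvent and reference control, from cells with both markers; inactive = the rest.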

Chain of Beta-adrenergic receptor kinase 1 (Homo sapiens) (P25098 whole entry, looked up): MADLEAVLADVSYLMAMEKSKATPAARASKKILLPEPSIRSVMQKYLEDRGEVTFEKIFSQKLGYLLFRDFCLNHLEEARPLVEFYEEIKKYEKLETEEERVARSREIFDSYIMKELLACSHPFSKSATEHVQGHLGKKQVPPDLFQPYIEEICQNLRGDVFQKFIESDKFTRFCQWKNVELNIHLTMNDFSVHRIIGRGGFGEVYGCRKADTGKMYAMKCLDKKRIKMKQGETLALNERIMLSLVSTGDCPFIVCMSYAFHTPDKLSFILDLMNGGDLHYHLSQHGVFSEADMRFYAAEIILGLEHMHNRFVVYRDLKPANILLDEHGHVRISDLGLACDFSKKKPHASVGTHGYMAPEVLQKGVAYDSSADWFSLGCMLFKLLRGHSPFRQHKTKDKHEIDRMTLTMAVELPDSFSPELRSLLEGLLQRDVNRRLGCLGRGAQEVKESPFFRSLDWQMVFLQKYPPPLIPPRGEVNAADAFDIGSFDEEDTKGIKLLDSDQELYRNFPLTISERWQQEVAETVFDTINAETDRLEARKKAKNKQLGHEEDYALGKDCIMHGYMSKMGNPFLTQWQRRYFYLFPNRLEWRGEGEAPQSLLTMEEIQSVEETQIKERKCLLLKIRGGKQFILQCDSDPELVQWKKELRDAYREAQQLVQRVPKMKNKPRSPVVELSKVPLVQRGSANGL
Chain of Beta-2 adrenergic receptor (Homo sapiens) (P07550 whole entry, looked up): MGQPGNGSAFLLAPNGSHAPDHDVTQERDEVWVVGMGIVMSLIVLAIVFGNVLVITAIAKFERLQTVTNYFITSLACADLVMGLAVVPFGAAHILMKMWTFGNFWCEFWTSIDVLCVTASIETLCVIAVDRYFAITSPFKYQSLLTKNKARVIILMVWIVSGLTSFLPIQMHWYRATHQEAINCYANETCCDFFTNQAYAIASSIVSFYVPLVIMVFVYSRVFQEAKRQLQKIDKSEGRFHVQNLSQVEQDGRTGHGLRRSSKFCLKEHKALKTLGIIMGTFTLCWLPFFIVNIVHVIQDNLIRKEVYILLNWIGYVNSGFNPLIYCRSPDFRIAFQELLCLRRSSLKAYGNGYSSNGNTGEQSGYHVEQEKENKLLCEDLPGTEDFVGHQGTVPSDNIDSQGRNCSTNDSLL
Chain of AP-2 complex subunit beta (Homo sapiens) (P63010 whole entry, looked up, the tested form may be a part, one chain of several): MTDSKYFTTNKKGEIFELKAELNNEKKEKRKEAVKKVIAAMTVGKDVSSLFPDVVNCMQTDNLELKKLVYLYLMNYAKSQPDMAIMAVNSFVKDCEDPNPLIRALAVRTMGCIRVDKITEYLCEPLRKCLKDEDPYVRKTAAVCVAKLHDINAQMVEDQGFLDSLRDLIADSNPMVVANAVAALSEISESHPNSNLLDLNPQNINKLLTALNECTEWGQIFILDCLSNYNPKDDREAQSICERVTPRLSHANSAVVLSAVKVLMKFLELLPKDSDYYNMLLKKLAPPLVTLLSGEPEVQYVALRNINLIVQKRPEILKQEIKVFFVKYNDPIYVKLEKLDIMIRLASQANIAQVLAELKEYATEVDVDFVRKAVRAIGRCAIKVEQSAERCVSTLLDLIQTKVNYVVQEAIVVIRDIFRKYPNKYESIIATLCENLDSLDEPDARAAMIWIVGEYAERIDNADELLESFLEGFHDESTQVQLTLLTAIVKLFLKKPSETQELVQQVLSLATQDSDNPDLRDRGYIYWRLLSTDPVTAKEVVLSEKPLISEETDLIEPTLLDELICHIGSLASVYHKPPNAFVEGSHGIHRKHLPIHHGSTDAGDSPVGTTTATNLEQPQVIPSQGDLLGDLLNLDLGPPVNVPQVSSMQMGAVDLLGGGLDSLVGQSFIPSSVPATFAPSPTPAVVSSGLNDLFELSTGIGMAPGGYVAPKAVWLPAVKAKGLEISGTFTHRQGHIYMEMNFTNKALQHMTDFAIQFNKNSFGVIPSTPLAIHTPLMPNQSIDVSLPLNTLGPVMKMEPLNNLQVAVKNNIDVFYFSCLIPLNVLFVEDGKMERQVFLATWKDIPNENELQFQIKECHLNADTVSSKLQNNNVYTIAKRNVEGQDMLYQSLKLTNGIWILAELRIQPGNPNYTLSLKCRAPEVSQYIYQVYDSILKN
Chain of ATP-binding cassette sub-family B member 6 (Homo sapiens) (Q9NP58 whole entry, looked up): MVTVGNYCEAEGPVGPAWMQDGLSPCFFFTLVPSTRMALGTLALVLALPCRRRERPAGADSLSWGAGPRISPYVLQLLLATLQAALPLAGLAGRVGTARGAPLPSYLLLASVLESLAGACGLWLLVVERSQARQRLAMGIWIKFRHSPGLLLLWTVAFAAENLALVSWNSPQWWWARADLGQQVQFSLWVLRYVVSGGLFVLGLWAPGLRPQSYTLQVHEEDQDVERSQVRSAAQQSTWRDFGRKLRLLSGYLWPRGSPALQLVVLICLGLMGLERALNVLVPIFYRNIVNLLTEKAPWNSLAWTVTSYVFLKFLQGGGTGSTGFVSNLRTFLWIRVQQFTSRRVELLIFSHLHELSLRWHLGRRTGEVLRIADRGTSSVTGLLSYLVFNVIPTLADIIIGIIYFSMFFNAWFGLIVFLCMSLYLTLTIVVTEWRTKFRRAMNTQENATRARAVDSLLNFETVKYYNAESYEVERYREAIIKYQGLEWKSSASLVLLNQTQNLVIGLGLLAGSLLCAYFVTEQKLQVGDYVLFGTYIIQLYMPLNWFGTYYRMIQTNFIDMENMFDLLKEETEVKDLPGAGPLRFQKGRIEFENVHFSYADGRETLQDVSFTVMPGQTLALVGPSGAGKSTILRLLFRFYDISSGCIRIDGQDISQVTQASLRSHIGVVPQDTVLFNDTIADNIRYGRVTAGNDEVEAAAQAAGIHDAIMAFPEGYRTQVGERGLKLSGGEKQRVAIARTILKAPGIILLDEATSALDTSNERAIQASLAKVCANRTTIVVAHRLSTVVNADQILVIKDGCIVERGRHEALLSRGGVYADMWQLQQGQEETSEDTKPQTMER
Chain of Integrin beta-1 (Homo sapiens) + Integrin alpha-4 (Homo sapiens) (P05556 whole entry, looked up): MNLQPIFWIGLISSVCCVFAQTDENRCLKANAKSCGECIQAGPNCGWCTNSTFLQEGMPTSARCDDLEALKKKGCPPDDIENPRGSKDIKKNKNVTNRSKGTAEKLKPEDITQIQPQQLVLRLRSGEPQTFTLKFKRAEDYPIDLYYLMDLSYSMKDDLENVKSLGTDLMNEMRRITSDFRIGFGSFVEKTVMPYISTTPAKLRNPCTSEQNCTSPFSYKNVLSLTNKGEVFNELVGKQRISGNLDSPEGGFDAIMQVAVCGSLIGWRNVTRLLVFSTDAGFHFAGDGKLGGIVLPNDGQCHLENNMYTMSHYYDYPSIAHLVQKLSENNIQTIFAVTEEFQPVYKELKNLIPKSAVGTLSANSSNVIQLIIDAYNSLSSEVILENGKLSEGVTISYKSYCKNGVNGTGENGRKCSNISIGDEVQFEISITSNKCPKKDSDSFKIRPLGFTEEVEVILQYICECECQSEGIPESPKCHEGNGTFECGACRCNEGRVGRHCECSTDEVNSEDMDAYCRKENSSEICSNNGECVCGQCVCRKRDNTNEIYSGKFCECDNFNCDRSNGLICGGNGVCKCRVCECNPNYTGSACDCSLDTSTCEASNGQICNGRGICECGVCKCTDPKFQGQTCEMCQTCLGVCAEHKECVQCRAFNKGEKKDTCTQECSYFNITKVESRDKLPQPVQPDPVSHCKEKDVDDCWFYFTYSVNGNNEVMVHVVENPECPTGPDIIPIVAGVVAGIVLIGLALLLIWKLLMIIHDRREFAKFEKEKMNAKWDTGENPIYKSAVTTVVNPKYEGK
Chain of Integrin beta-1 (Homo sapiens) + Integrin alpha-4 (Homo sapiens) (P13612 whole entry, looked up): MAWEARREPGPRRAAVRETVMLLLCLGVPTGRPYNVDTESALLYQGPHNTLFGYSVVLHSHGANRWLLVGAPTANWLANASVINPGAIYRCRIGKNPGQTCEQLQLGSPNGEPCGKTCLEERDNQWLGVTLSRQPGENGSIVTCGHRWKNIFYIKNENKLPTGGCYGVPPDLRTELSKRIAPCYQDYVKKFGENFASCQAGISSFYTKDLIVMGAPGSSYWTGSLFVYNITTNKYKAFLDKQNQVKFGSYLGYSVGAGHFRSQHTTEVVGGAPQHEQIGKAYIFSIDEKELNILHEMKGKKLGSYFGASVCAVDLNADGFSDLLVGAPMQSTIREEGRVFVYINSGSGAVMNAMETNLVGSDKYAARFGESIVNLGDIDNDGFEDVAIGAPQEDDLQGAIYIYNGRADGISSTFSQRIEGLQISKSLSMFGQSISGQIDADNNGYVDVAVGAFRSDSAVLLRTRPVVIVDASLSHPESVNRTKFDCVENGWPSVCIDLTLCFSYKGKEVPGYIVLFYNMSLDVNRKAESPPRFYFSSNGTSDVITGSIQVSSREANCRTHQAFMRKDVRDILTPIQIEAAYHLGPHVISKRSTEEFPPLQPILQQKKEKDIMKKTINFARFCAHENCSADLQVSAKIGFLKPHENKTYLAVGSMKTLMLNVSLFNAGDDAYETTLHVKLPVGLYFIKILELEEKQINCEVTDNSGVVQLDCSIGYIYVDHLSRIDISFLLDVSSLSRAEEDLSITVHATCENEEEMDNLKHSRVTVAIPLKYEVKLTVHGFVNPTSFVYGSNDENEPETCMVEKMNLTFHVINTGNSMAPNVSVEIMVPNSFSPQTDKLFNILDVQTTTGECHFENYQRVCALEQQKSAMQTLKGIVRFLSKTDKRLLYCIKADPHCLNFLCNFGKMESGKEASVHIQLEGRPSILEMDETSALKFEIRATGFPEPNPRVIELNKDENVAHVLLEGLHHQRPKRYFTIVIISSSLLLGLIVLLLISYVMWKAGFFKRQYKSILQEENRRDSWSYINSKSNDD

With `O=C1C(=O)c2ccccc2C(O)=C1c1ccccc1F`, the percent of DMSO control GFP in experiment [1] is 111% (inactive). Also, the GFP response vs DMSO is 99.9% (inactive) in experiment [2] and 109% (inactive) in experiment [4]. The percent response of DMSO control in [3] is 71.2% (inactive). In [5], the GFP response, % of DMSO was 85% (inactive). Further, in experiment [6], the double positive events amounted to 54.9%. For the same compound, in [6], the vesicle binding response is 15.9% (active). For the same compound, the inhibition is -11.8% (inactive) in [7], 5.16% (inactive) in experiment [11] and 5% (inactive) in experiment [15]. For the same compound, the superoxide response (% of plate) in experiment [8] was 175% (inactive). For the same compound, the aptamer binding inhibition in experiment [9] is 6% (inactive). Also, the response in experiment [10] is 4.63% (inactive); in [12], 0.28% (inactive). The binding (% of control) in experiment [13] was 99% (inactive). Further, the efflux inhibition (fraction of control) in experiment [14] is 0.46 (active). The differentiation response in experiment [16] is 14.1% (inactive).

Consider `Cc1ccc(S(=O)(=O)NC(C(=O)Oc2cc3oc(=O)cc(C)c3cc2Cl)C(C)C)cc1` (stereo not given), for which the percent of DMSO control GFP in [1] is 102% (inactive). The GFP response vs DMSO was 102% (inactive) in experiment [2] and 103% (inactive) in experiment [4]. Also, the percent response of DMSO control in experiment [3] is 97.7% (inactive). Also, the GFP response, % of DMSO in experiment [5] was 111% (inactive). In [6], the double positive events is 62.7%. Also, the vesicle binding response in experiment [6] is 264% (inactive). In addition, the inhibition in [7] was 3.99% (inactive); in experiment [11], -3.53% (inactive); in experiment [15], 7% (inactive). For the same compound, the superoxide response (% of plate) in [8] was 98.7% (inactive). Besides, the aptamer binding inhibition in experiment [9] was 3% (inactive). Moreover, the results for the response in [10] and in experiment [12] were -20.1% (inactive) and 1.33% (inactive), respectively. For the same compound, the binding (% of control) in experiment [13] is 98.7% (inactive). For the same compound, the efflux inhibition (fraction of control) in experiment [14] is 0.21 (inactive). Further, the differentiation response in experiment [16] is -0.06% (inactive).

`CC(=O)CCCCn1c(=O)c2c(ncn2C)n(C)c1=O`: in experiment [1], the percent of DMSO control GFP was 103% (inactive). Besides, the GFP response vs DMSO in experiment [2] was 96.2% (inactive); in [4] it was 82.2% (inactive). Also, the percent response of DMSO control in experiment [3] is 106% (inactive). For the same compound, the GFP response, % of DMSO in [5] was 97.5% (inactive). The compound further showed a double positive events in [6] of 57.8%. The vesicle binding response in experiment [6] is 162% (inactive). Also, the inhibition was 12% (inactive) in [7], 4.72% (inactive) in [11] and -3% (inactive) in experiment [15]. The superoxide response (% of plate) in experiment [8] is 102% (inactive). Further, the aptamer binding inhibition in experiment [9] was 2% (inactive). Further, the response in experiment [10] is -1.49% (inactive); in experiment [12], 0.63% (inactive). Moreover, in experiment [13], the binding (% of control) was 95.5% (inactive). In addition, the efflux inhibition (fraction of control) in experiment [14] is 0.49 (active). Also, the differentiation response in experiment [16] was 20.8% (inactive).

For `COc1cccc(OCc2nnc(-c3cccs3)o2)c1`, in experiment [1], the percent of DMSO control GFP was 103% (inactive). Besides, the GFP response vs DMSO in experiment [2] was 105% (inactive); in experiment [4] it was 120% (inactive). Further, the percent response of DMSO control in experiment [3] is 102% (inactive). In experiment [5], the GFP response, % of DMSO was 99.6% (inactive). Further, the double positive events in experiment [6] is 60.1%. In experiment [6], the vesicle binding response is 248% (inactive). For the same compound, the inhibition was 5.69% (inactive) in experiment [7], 61% (active) in experiment [11] and -5% (inactive) in experiment [15]. Further, in experiment [8], the superoxide response (% of plate) was 104% (inactive). Also, in experiment [9], the aptamer binding inhibition was 3% (inactive). Moreover, the figures for the response in experiment [10] and in [12] were 55.8% (active) and -2.54% (inactive), respectively. Besides, the binding (% of control) in experiment [13] was 102% (inactive). Besides, the efflux inhibition (fraction of control) in experiment [14] is 0.08 (inactive). Besides, in experiment [16], the differentiation response was -0.06% (inactive).

In the case of `Cc1ccc(S(=O)(=O)N2CCC(C(=O)N[C@@H](C)C(=O)NC3CCS(=O)(=O)C3)CC2)cc1` (stereo not given in full), in experiment [1], the percent of DMSO control GFP was 101% (inactive). Further, the GFP response vs DMSO in experiment [2] was 96.6% (inactive); in experiment [4], 89.3% (inactive). Besides, the percent response of DMSO control in experiment [3] is 106% (inactive). Moreover, the GFP response, % of DMSO in experiment [5] was 96.3% (inactive). This compound had a double positive events in [6] of 57.7%. Also, the vesicle binding response in experiment [6] is 144% (inactive). For the same compound, the inhibition in experiment [7] is 12.3% (inactive); in experiment [11], -5.24% (inactive); in experiment [15], 13% (inactive). For the same compound, the superoxide response (% of plate) in experiment [8] was 103% (inactive). Also, in [9], the aptamer binding inhibition is 4% (inactive). Besides, the response is -1.25% (inactive) in experiment [10] and 22.5% (active) in experiment [12]. Also, the binding (% of control) in experiment [13] was 103% (inactive). The efflux inhibition (fraction of control) in experiment [14] is 0.1 (inactive). Also, the differentiation response in [16] is -13.3% (inactive).
